# Measurements taken from PubChem BioAssay (NCI).
# This is part of a sample that, as a whole, favours compounds with a hit. Of some 83,000 tested, about 20% had one in any assay.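 Plates (96-well) were seeded with cells, treated with compound at one concentration, and incubated for 48 hours before percent growth was determined.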 Values without a mark were called inactive. The source made the active and inactive calls.
# System: M14 melanoma
# Test: NCI-60 one-dose screen, 48 h (100 = growth as untreated, 0 = no growth, -100 = all killed)
# Details: 10 µM unless noted
# Description: Growth inhibition of the M14 human tumor cell line is measured as a screen for anti-cancer activity. Cells are grown in 96 well plates and exposed to the test compound for 48 hours. Compounds are tested at a single concentration, which is 10^-5 M for most compounds. The reported endpoint is percent growth (GI% or GIPRCNT), where numbers from 0 - 100% represent growth inhibition, and numbers from -100% - 0 represent cell death. For example, a value of 40 represents 60% growth inhibition. A value of 0 means no net growth occurred over the course of the experiment. A value of -40 indicates 40% of cells at the beginning of the experiment died by the end of the experiment. A value of -100 means all cells are dead at the end of the experiment.
# NCI-60 Human Tumor Cell Lines Screen was performed using the standard one-dose NCI protocol, which is described in more detail at https://dtp.cancer.gov/discovery_development/nci-60/default.htm.
# Compounds with GIPRCNT values below 10 were considered active. Activity score was based on GIPRCNT using the following formula: […]
# Score is 0 for GIPRCNT values of 100 or above, 50 for GIPRCNT values of 0, and 100 for GIPRCNT values of -100.
row,Structure (SMILES),growth
1,CC(C)C1=NOC(=O)C1=Cc1cn(-c2ccccc2)nc1-c1cccc([N+](=O)[O-])c1,78.3%
2,Cc1cc(-c2ccc(N=Nc3c(S(=O)(=O)O)cc4cc(S(=O)(=O)O)cc(N)c4c3O)c(C)c2)ccc1N=Nc1cc(S(=O)(=O)O)c2ccccc2c1O,101%
3,O=C(NCCCCCCCNC(=O)OCc1ccc2c(Cl)cc(Cl)c(O)c2n1)OCc1ccc2c(Cl)cc(Cl)c(O)c2n1,-76.4% (active)
4,Cc1cc(C)c(O)c(CNCCCCCCNCc2cc(C)cc(C)c2O)c1,-79.9% (active)
5,C=C(C)[C@@H]1CC[C@]2(C)[C@H](CC[C@@H]3[C@@H]([C@@](C)(O)CCC=C(C)C)CC[C@]32C)[C@@]1(C)CCC(=O)O,2.42% [100 µM] (active)
6,C=C(C)C1CCC2(C(=O)O)CCC3(C)C(CCC4C5(C)CCC(OC(=O)NCc6ccccc6)C(C)(C)C5CCC43C)C12 (stereo not given),45.6%
7,COc1ncc(-c2ccc3nc(N)n(-c4ccccc4C(F)(F)F)c(=O)c3c2)cc1S(=O)(=O)Nc1ccc(F)cc1F,8.91% (active)
8,Nc1nc(Nc2ccccc2)c2ncn(Cc3ccc4c(c3)OCO4)c2n1,16.3%
9,Oc1c(CNCCNCc2cc(Cl)cc(Cc3ccccc3)c2O)cc(Cl)cc1Cc1ccccc1,2.36% (active)
10,CCOc1ccccc1/C=N\Nc1ccc(S(=O)(=O)c2ccc(N/N=C/c3ccccc3OCC)cc2)cc1,96.9%
11,COc1ccc2c(c1)C(C)Cc1c(Cl)nc(C)nc1N2C (stereo not given),13.5%
12,CC(C)OC(=O)Nc1cc(F)ccc1F,96.6%
13,CCOc1cccc2c(NC(C)CCCN(CC)CC)c(C)cnc12 (stereo not given),104%
14,O=S(=O)(c1ccc(N/N=C\c2ccccc2Cl)cc1)c1ccc(N/N=C/c2ccccc2Cl)cc1,84.7%
15,Ic1ccc2[nH]cc(SSc3c[nH]c4ccc(I)cc34)c2c1,27.6%
16,O=C(Nc1cccc2cccnc12)c1cc(C(=O)c2ccc(Cl)cc2)n2ccc(-c3ccncc3)cc12,96.1%
17,C[C@H]1[C@H](C)CC[C@]2(COC(=O)CCC(=O)O)CC[C@]3(C)C(=CC[C@@H]4[C@@]5(C)CCCNC(C)(C)[C@@H]5CC[C@]43C)[C@H]12,92% [100 µM]
18,CC1Cc2c(Cl)ncnc2N(C)c2ccccc21 (stereo not given),14.7%
19,Brc1ccc2c(c1)CN(C1CCCCC1)CO2,105%
20,CSc1nc(=S)c2nc(SC)n(-c3ccccc3)c2[nH]1,102%

row,Structure (SMILES),growth
1,Cc1cccc(C[C@H](NC(=O)Nc2ccc(Cl)cc2F)C(=O)N[C@@H]2C(=O)N3C[C@H](O)C[C@H]3C(=O)N3CCCC[C@H]3C(=O)N[C@@H](C)C(=O)N3C[C@H](C)C[C@H]3C(=O)O[C@H]2C)c1,3.02% (active)
2,COc1ccc2c3ccnc(C(F)(F)F)c3n(CCCCN)c2c1,23.6%
3,O=C(CCCCCCSc1nc(-c2ccc(Cl)cc2)cc(-c2ccc(Cl)cc2)n1)NO,31.7%
4,Cn1cc(-c2noc(-c3cn(C)c4ncc(Br)cc34)n2)c2cc(Cl)ccc21,82.4%
5,CC1(C)CC[C@]2(C(=O)OC(=O)[C@]34CCC(C)(C)C[C@@H]3C3=CC[C@@H]5[C@@]6(C)CCC(=O)C(C)(C)[C@@H]6CC[C@@]5(C)[C@]3(C)CC4)CC[C@]3(C)C(=CC[C@@H]4[C@@]5(C)CCC(=O)C(C)(C)[C@@H]5CC[C@]43C)[C@H]2C1,77.9% [100 µM]
6,O=C(CSc1nc2ccc([N+](=O)[O-])cc2[nH]1)Nc1ccc(F)c(Cl)c1,25.4%
7,CC1(C)[C@@H](NOCCCN)CC[C@]2(C)[C@H]3C(=O)C=C4[C@@H]5C[C@](C)(C(=O)O)CC[C@]5(C)CC[C@@]4(C)[C@]3(C)CC[C@@H]12,-20.3% [100 µM] (active)
8,Cc1ccc(NC(=S)/N=c2/n(-c3ccccc3)nc3n2CCN3C2=NCCN2)cc1,82.8%
9,CNC(=O)c1cc(Oc2cccc3nc(NC(=O)Nc4cc(C(F)(F)F)cc(C(F)(F)F)c4)ccc23)ccn1,35.5%
10,COc1cc(C)cc2oc3oc(=O)c(-c4nc5ccccc5s4)cc3c(=O)c12,99%
11,C=C(C)[C@@H]1CC[C@]2(C(=O)NCCNCCNCCN)CC[C@]3(C)[C@H](CC[C@@H]4[C@@]5(C)CC[C@H](O)C(C)(C)[C@@H]5CC[C@]43C)[C@@H]12,-31% [100 µM] (active)
12,CCN(CC)c1ccc2cc(NC(=O)OCCNC(=O)CCNC(=O)[C@H](CC(C)C)NC(=O)C(C)(C)NC(=O)C(C)(C)NC(=O)[C@H](CC(C)C)NC(=O)CCNC(=O)C(C)(C)NC(=O)[C@H](CC(C)C)NC(=O)CCNC(=O)[C@@](C)(CC)NC(=O)[C@H](C)NC(=O)CCNC(=O)C(C)(C)NC(=O)[C@H](C)NC(=O)[C@@H]3CCCN3C(=O)[C@@](C)(CC)NC(=O)[C@H](Cc3ccccc3)NC(=O)C3CCCN3C(=O)C(C)(C)NC(=O)C3CCCN3C(=O)C(C)(C)NC(C)=O)c(=O)oc2c1 (stereo not given in full),-79.4% (active)
13,CCOC(CNC(=O)c1cccc([N+](=O)[O-])c1)OCC,98.7%
14,O=c1[nH]c(CN2CCN(c3cccc(Cl)c3)CC2)nc2cc(Cl)ccc12,89.1%
15,COC(=O)c1cc(O)c2c(c1C(=O)OC)C[C@H]1[C@@H]3CC=C4C[C@@H](O)CC[C@]4(C)[C@H]3CC[C@]21C,11.6%
16,Fc1ccc(NC(=S)c2ccccc2)cc1,100%
17,CCCCCCCCCCCCCCCCCCNC(=S)N/N=C/c1ccc(OC)c(OC)c1,104%
18,Cc1ccc(C2=C/C(=C/c3ccc(Br)cc3)C(=O)N2CCc2ccc(S(N)(=O)=O)cc2)cc1,97.5%
19,CC(=O)O.CC(=O)O.O.[Fe],106%
20,Cc1cc(SC#N)ncn1,108%
